Test results: PubChem BioAssay (NCATS)
Results filed as inconclusive are left out. Entries that show only a call come without a potency. Active and inactive are the calls of the source. The call rests on the fitted dose curve; in most records, active means well fitted curve in the direction sought with a large enough effect; inconclusive means small, poorly fitted or top-dose-only effect, or another doubt; inactive means no such curve, though single readings can be large; an effect the other way counts as inactive or inconclusive.

What follows are compounds tested against Beta-2 adrenergic receptor (Homo sapiens) (UniProt P07550) (assay: qHTS validation assay of beta-arrestin-biased ligands of beta2-adrenergic receptor (AID 485366)). Conditions: cell-based beta-arrestin recruitment to ADRB2, qHTS; series mostly up to 46.1 µM.
In short: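 qHTS, Tango cells, 1500 cells/well, DMEM + 1% FBS. Cpd 18 hr at 37 degrees C. Luciferin/ATP/CoA detection mix, 15 min RT, luminescence read. %Activity from corrected signal; CRC fit, curve class.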

Beta-2 adrenergic receptor (Homo sapiens), sequence (P07550 whole entry, looked up): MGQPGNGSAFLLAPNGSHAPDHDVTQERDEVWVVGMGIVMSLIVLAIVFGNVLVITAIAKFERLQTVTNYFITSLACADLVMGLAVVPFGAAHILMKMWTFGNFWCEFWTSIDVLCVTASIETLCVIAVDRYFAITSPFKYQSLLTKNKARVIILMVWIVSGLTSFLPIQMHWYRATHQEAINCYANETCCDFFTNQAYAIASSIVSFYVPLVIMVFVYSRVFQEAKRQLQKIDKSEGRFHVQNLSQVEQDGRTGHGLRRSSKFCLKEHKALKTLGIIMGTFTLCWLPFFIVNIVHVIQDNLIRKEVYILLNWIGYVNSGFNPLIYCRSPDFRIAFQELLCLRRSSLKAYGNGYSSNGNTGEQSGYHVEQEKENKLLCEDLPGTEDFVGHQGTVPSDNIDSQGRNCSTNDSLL

Structure (SMILES)	outcome
N.N.N.N.N.N.N.N.N.N.N.N.N.N.O.O.[Ru+4].[Ru+5].[Ru+5]	inactive
OCC1O[C@H](O)C(Cl)C(O)C1O (some centres undefined)	inactive
NS(=O)(=O)C#Cc1ccccc1	inactive
NCC1OC(O[C@H]2[C@H](O)[C@@H](OC3C(O)C(N)CC(N)C3OC3OC(CO)C(O)C(O)C3N)O[C@@H]2CO)C(N)C(O)C1O (some centres undefined)	inactive
O=C(O)c1cc([N+](=O)[O-])ccc1NCCCc1ccccc1	inactive
Oc1ccccc1O	inactive
NCCNC(=O)c1ncsc1-c1cccc(F)c1	inactive
Cn1cc(C2=C(c3ccc(Cl)cc3Cl)C(=O)NC2=O)c2ccccc21	inactive
CC1(C)CCC=[N+]1[O-]	inactive
CCNC(=O)[C@H]1O[C@@H](n2cnc3c(N)nc(NCCc4ccc(CCC(=O)O)cc4)nc32)[C@H](O)[C@@H]1O	inactive
Nc1ncnc2c1ncn2[C@@H]1O[C@H](COP(=O)(O)OP(=O)(O)OP(=O)(O)OP(=O)(O)OC[C@@H]2O[C@H](n3cnc4c(N)ncnc43)[C@@H](O)[C@H]2O)[C@@H](O)[C@H]1O	inactive
O=C1NC(O)=NC1(c1ccccc1)c1ccccc1	inactive
Nc1nc(SCc2ccc([N+](=O)[O-])cc2)c2ncn([C@@H]3O[C@H](CO)[C@@H](O)[C@H]3O)c2n1	inactive
Cc1cc(NC(=O)Nc2ccc3c(ccn3C)c2)sn1	inactive
CN(C)c1ccc(/C=C2\C(=O)Nc3ccccc32)cc1	inactive
COc1cc(OC)c(/C=C2/C(=O)Nc3ccccc32)c(OC)c1	inactive
O=S(=O)(c1cccc2c(I)cccc12)N1CCCNCC1	inactive
CNc1ncnc2c1ncn2[C@@H]1O[C@H](CO)[C@@H](O)[C@H]1O	inactive
Cc1cc2c(cc1Cl)N(C(=O)Nc1ccc(Oc3cccnc3C)nc1)CC2	inactive
Fc1ccc(C(OCCCc2cnc[nH]2)c2ccc(F)cc2)cc1	inactive
COc1ccc(/C=C/C(=O)Nc2ccccc2C(=O)O)cc1OC	inactive
CN1CCc2ccccc2Cc2[nH]c3ccccc3c2CC1	inactive

These compounds were tested against ATP-dependent 6-phosphofructokinase (Trypanosoma brucei brucei) (UniProt O15648) (assay: qHTS Validation Assay to Find Inhibitors of T. brucei phosphofructokinase (AID 485368)). Conditions: T. brucei PFK enzyme assay, qHTS 7-point titration; series mostly up to 57.5 µM.
In short: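 Luminescent ADP detection measures PFK turnover of fructose-6-phosphate (0.5 mM) with ATP (0.1 mM) at pH 8.0. Reaction runs 45 min at room temperature with 1.25 nM enzyme; inhibitors tested as titrations up to 57 uM.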

ATP-dependent 6-phosphofructokinase (Trypanosoma brucei brucei), sequence (O15648 whole entry, looked up): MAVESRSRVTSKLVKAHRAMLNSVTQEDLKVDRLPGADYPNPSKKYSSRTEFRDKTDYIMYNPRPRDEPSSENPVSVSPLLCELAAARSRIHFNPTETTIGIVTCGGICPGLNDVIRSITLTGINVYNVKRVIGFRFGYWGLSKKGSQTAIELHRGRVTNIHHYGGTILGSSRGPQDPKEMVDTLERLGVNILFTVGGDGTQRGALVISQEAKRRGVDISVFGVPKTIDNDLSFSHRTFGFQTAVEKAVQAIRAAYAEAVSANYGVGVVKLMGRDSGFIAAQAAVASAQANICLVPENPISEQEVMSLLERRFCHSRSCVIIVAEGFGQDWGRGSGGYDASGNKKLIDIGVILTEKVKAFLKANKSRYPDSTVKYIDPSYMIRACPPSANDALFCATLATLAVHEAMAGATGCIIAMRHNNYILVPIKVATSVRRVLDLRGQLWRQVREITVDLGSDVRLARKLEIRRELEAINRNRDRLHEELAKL

Structure (SMILES)	Potency
NS(=O)(=O)C#Cc1ccccc1	inactive
Cn1cc(C2=C(c3ccc(Cl)cc3Cl)C(=O)NC2=O)c2ccccc21	inactive
O=c1[nH]c2cc(C(F)(F)F)ccc2n1-c1cc(C(F)(F)F)ccc1O	inactive
O=C1NC(=O)/C(=C/c2ccc3nccnc3c2)S1	inactive
O=C1NC(O)=NC1(c1ccccc1)c1ccccc1	inactive
Nc1ncnc2c1ncn2[C@@H]1O[C@H](COP(=O)(O)CP(=O)(O)OP(=O)(O)O)[C@@H](O)[C@H]1O	inactive
CC[C@@H](C)[C@H]1O[C@]2(CC[C@H]1C)C[C@@H]1C[C@@H](CC=C(C)[C@@H](O[C@H]3C[C@H](OC)[C@@H](O[C@H]4C[C@H](OC)[C@@H](O)[C@H](C)O4)[C@H](C)O3)[C@@H](C)C=CC=C3CO[C@@H]4[C@H](O)C(C)=C[C@@H](C(=O)O1)[C@]34O)O2	inactive
